Data reported in the supplement of paper PMC10338343.
± gives the standard deviation.

test system: EfPiwi piRISC loaded with piRNA #1 (26 nt); experiment: pre-steady-state target cleavage rate (min^-1); auxiliary factor: 500 nM Ephydatia muelleri Gtsf1; guide: piRNA #1 5'p-UGAGGUAGUAGGUUGUAUAGUAUCCA; MIWI and MILI are mouse PIWI proteins and EfPiwi is from a freshwater sponge; tags in brackets are library labels; higher = faster piRNA-guided slicing of the target
Outline: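 Sequencing of uncleaved targets, normalised to depth and to weakly complementary targets, was the readout of this Cleave-'n-Seq assay. A transcribed, DNA-blocked target RNA library (0.1 nM) was mixed with 1 nM active affinity-purified piRISC carrying one synthetic guide, with or without 500 nM GTSF1 partner protein, in HEPES–potassium acetate buffer at 33 °C for 0–8 or 0–960 min. Three trials were pooled, k3 was capped at 0.0001 min^-1, and a burst-and-steady-state fit gave the pre-steady-state cleavage rate.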

Sequence	pre-steady-state target cleavage rate
GGAGAGGAUACUAUACAACCUACUUACCUCA	0.00951 ± 0.004
GGAGACCAUACUUUACAACCUACUACCUCA	0.017 ± 0.0071
GGAGACCAUACUAUACAUCCUACUACCACA	0.00302 ± 0.0024
GGAGUGGAUACUAUACAACCUACUACCUA	0.249 ± 0.092
GGAGACCUAUGUAUACAACCUACUGACCUCA	< 0.0001
GGAGACCUUACUAGACAACCUACUACCUCA	0.0104 ± 0.0051
GGAGACCUUAACUAUACAACCUACUACCUCA	0.113 ± 0.039
GGAGACCUUACUAUACAACCUACUAACCUCA	0.00393 ± 0.0038
GGAGUGGAUACUAUACAACCUACUACGAGA	0.00447 ± 0.0022
GGAGACCUUACUAUAUAACCUACUACCUCA	0.00964 ± 0.005
GGAGUGGAUACUAUUCAACGUACUACCUCA	0.00373 ± 0.0014
GGAGUGGAUACUAUACAACCUACUAUCUCA	0.0684 ± 0.026
GGAGUGGAUACUAUACUACCAACUACCUCA	0.00428 ± 0.002
GGAGACGAUACUAUUACAACCUACUACCUCA	0.0508 ± 0.019
GGAGUGGAUACAAUACAACCUACUAGCUCA	0.00216 ± 0.0014
GGAGAGGAUACUAAACAACCUACAACCUCA	0.00196 ± 0.0019
GGAGACCAUACUAUACAUCCUAGUACCUCA	0.00345 ± 0.0019
GGAGACCUUACAAUACAACGUACUACCUCA	0.00409 ± 0.004
GGAGAGGAUACUAUACAACCUACGUACCUCA	0.00321 ± 0.0014
GGAGACCAUACUAUACAACCUACAUCCUCA	0.00325 ± 0.0028

Sequence	pre-steady-state target cleavage rate
GGAGAGGAUACCUAUACAACCUACUACCUCA	0.0826 ± 0.033
GGAGACCAUACUAUACACCUACUACCUCA	0.00694 ± 0.0042
GGAGACGAUACAUAUACAACCUACUACCUCA	0.00804 ± 0.0033
GGAGAGGAUACUAUACAACCUACUACCAUCA	0.00705 ± 0.0029
GGAGAGGAUACUCUACAACCUACUACCUCA	0.00431 ± 0.0033
GGAGACGAUACCUAUACAACCUACUACCUCA	0.0601 ± 0.023
GGAGACGAUACUAUAGAACGUACUACCUCA	0.00177 ± 0.0015
GGAGACGAUACUAUACAAGCUACUAGCUCA	0.00375 ± 0.0019
GGAGAGGAUACUAGUACAACCUACUACCUCA	0.0114 ± 0.0064
GGAGACCAUACUAUACAAGCUAGUACCUCA	0.0032 ± 0.0027
GGAGACCAUACUAUUCAAGCUACUACCUCA	0.00339 ± 0.0032
GGAGUGGAUAAUAUACAACCUACUACCUCA	0.0105 ± 0.0047
GGAGACCAUACGUAUACAACCUACUACCUCA	0.159 ± 0.064
GGAGUGGAUACUAUACAAGCAACUACCUCA	0.00256 ± 0.0013
GGAGAGGAUACUAUACAACCUUCUACCUCA	0.00778 ± 0.0039
GGAGACGAUACUAUACAACCACUACCUCA	0.00795 ± 0.0036
GGAGUGGAUACUAUACAACCAACUACCUCA	0.00568 ± 0.002
GGAGAGGAUACUUUACAACCUAGUACCUCA	0.00261 ± 0.0016
GGAGAGGAUACUAAACAACCUACUACCUCA	0.00787 ± 0.0036
GGAGACCAUACUAUACAACGUACUUCCUCA	0.00544 ± 0.0032
